The source of these data is PubChem BioAssay (NCI).

Among the test systems are HCT-15 colon; HT29 colon; SNB-75 CNS; SNB-19 CNS; U251 CNS; PC-3 prostate; SK-MEL-5 melanoma; UACC-62 melanoma; LOX IMVI melanoma; SK-MEL-28 melanoma; SK-MEL-2 melanoma; EKVX NSCLC; SN12C renal; UO-31 renal; TK-10 renal; ACHN renal; CAKI-1 renal; A498 renal; CCRF-CEM leukemia; MOLT-4 leukemia.
Common to all, as to assay: NCI-60 one-dose screen, 48 h (100 = growth as untreated, 0 = no growth, -100 = all killed)
Common to all, as to settings: 10 µM unless noted

Compounds without any hit were thinned out: in the full panel of roughly 83,000, 20% have a hit.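 Treatment: one concentration, 48 hours, 96-well format. Scoring: percent growth, with anything below 10 considered active.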 Values without a mark were called inactive. Active and inactive are the calls of the source.

In the case of `COc1ccc2cc(-c3nc4ccccc4[nH]3)c(=O)oc2c1`, the growth in the test with HCT-15 colon is 94.2%; with HT29 colon, 114%; with SNB-75 CNS, 126%; in the test with SNB-19 CNS, 98.3%; in the test with U251 CNS, 93.5%; in the test with PC-3 prostate, 87.5%. Further, the growth in the test with SK-MEL-5 melanoma is 94.8%; with UACC-62 melanoma it was 83.6%; with LOX IMVI melanoma it was 80.4%; in the test with SK-MEL-28 melanoma it was 103%; with SK-MEL-2 melanoma it was 22.1%; in the test with EKVX NSCLC, 77.3%. Also, the growth in the test with SN12C renal is 92.3%; in the test on UO-31 renal it was 94.2%; in the test on TK-10 renal, 119%; in the test on ACHN renal it was 86.2%; with CAKI-1 renal it was 82.2%; in the test with A498 renal, 95.6%. For the same compound, the growth in the test on CCRF-CEM leukemia is 95.3%; in the test with MOLT-4 leukemia it was 97.7%.

For `CC(C)=CCCC(C)c1ccc(C)c2c1OCN(CC1CCNCC1)C2` (configuration not stated), the growth is 39.8% with HCT-15 colon; -68.5% (active) in the test on HT29 colon; 89.3% in the test on SNB-75 CNS; 78.2% with SNB-19 CNS; -2.5% (active) with U251 CNS; 59.4% with PC-3 prostate. Further, the growth is 42.2% in the test on SK-MEL-5 melanoma; 63.5% in the test on UACC-62 melanoma; -70.5% (active) with LOX IMVI melanoma; 92.5% in the test with SK-MEL-28 melanoma; 96.3% in the test with SK-MEL-2 melanoma; 93% in the test on EKVX NSCLC. In addition, the growth with SN12C renal is 76.7%; with UO-31 renal it was 60.5%; in the test with TK-10 renal, 86%; with ACHN renal it was 92.9%; in the test with CAKI-1 renal, 80.2%; in the test on A498 renal, 75.6%. Moreover, the growth with CCRF-CEM leukemia was 26.7%; in the test on MOLT-4 leukemia, 34.1%.

Consider `O=C1Nc2ccc(C(=O)O)c(O)c2C1=O`, for which the growth is 110% in the test on HCT-15 colon; 117% with HT29 colon; 103% in the test with SNB-75 CNS; 107% in the test on SNB-19 CNS; 106% in the test on U251 CNS; 95.7% in the test with PC-3 prostate. Further, the growth in the test with SK-MEL-5 melanoma is 104%; with UACC-62 melanoma it was 101%; in the test on LOX IMVI melanoma, 54.5%; with SK-MEL-28 melanoma, 111%; in the test with SK-MEL-2 melanoma, 103%; in the test on EKVX NSCLC, 97.8%. For the same compound, the growth was 107% with SN12C renal; 91.7% in the test with UO-31 renal; 107% with TK-10 renal; 104% with ACHN renal; 92.2% in the test on CAKI-1 renal; 102% in the test with A498 renal. Moreover, the growth in the test with CCRF-CEM leukemia was 94.9%; in the test on MOLT-4 leukemia, 110%.

For the compound `O=C(O)CNC(=O)C1(N2C(=O)c3ccccc3C2=O)CCCC1`, the growth in the test with HCT-15 colon is 106%; with HT29 colon it was 105%; in the test with SNB-75 CNS it was 88.2%; in the test with SNB-19 CNS it was 99%; in the test with U251 CNS, 107%; in the test with PC-3 prostate it was 104%. Besides, the growth is 100% in the test with SK-MEL-5 melanoma; 94.5% in the test on UACC-62 melanoma; 97.2% with LOX IMVI melanoma; 104% in the test with SK-MEL-28 melanoma; 101% with SK-MEL-2 melanoma; 104% in the test with EKVX NSCLC. The growth in the test with SN12C renal is 99%; in the test on UO-31 renal, 94.1%; in the test on TK-10 renal it was 99.6%; in the test with ACHN renal, 108%; in the test with CAKI-1 renal, 98.5%; in the test with A498 renal, 100%. In addition, the values for the growth with CCRF-CEM leukemia and with MOLT-4 leukemia were 88.8% and 101%, respectively.

For `CC1c2ccccc2-c2ccccc2N1C` (configuration not stated), the growth in the test with HCT-15 colon is 102%; with HT29 colon, 102%; in the test on SNB-75 CNS, 105%; in the test on SNB-19 CNS, 97.3%; in the test on U251 CNS, 99.2%; with PC-3 prostate, 83.9%. Besides, the growth is 107% with SK-MEL-5 melanoma; 86.6% with UACC-62 melanoma; 94.6% in the test with LOX IMVI melanoma; 119% in the test on SK-MEL-28 melanoma; 101% in the test on SK-MEL-2 melanoma; 124% in the test on EKVX NSCLC. Besides, the growth with SN12C renal was 89.6%; in the test on UO-31 renal, 70.7%; in the test on TK-10 renal, 94.3%; in the test with ACHN renal, 103%; in the test with CAKI-1 renal, 95.7%; with CCRF-CEM leukemia, 101%. Besides, in the test with MOLT-4 leukemia, the growth was 103%.

Consider `CC1CN(CC(O)c2ccc(Br)cc2)CCO1` (configuration not stated), for which the growth was 107% in the test with HCT-15 colon; 113% with HT29 colon; 91.4% in the test with SNB-75 CNS; 105% in the test on SNB-19 CNS; 95.8% with U251 CNS; 101% in the test on PC-3 prostate. The growth is 108% in the test on SK-MEL-5 melanoma; 108% in the test with UACC-62 melanoma; 107% in the test on LOX IMVI melanoma; 119% in the test with SK-MEL-28 melanoma; 103% in the test with SK-MEL-2 melanoma; 120% in the test with EKVX NSCLC. Besides, the growth in the test on SN12C renal was 110%; in the test with UO-31 renal, 85.4%; in the test with TK-10 renal it was 110%; in the test on ACHN renal, 106%; in the test on CAKI-1 renal, 103%; in the test on CCRF-CEM leukemia, 102%. For the same compound, the growth with MOLT-4 leukemia was 97%.

With `NS(=O)(=O)c1ccc(-n2ncc3c(SCc4ccccc4)ncnc32)cc1`, the growth in the test with HCT-15 colon is 93.7%; with HT29 colon, 94.1%; in the test on SNB-75 CNS, 102%; with SNB-19 CNS it was 93.9%; in the test on U251 CNS it was 98.3%; with PC-3 prostate, 90.9%. Also, the growth in the test with SK-MEL-5 melanoma was 79.5%; in the test on UACC-62 melanoma, 92.8%; with LOX IMVI melanoma it was 92.8%; in the test with SK-MEL-28 melanoma, 107%; with SK-MEL-2 melanoma, 99.8%; with EKVX NSCLC, 107%. For the same compound, the growth in the test with SN12C renal is 98.8%; with UO-31 renal it was 98.5%; in the test with TK-10 renal, 89.4%; with ACHN renal, 98%; with CAKI-1 renal it was 26.3%; with A498 renal it was 111%. Moreover, the growth with MOLT-4 leukemia was 50.3%.

With `CCOC(=O)c1cc2oc(/C=C/c3cc(=O)c4cc(Cl)ccc4o3)cc2[nH]1`, the growth with HCT-15 colon was 105%; in the test on HT29 colon, 96.6%; in the test on SNB-75 CNS it was 73%; in the test with SNB-19 CNS it was 92.1%; with U251 CNS it was 92.5%; in the test on PC-3 prostate, 85.2%. Besides, the growth in the test with SK-MEL-5 melanoma is 68.2%; with UACC-62 melanoma, 75.8%; in the test with LOX IMVI melanoma, 101%; with SK-MEL-28 melanoma, 91.4%; in the test on SK-MEL-2 melanoma it was 82.1%; in the test on EKVX NSCLC, 89.7%. For the same compound, the growth with SN12C renal is 62.4%; in the test on UO-31 renal, 81.8%; with TK-10 renal, 113%; in the test on ACHN renal, 97.8%; in the test with CAKI-1 renal, 79%; with A498 renal, 115%. The growth in the test with CCRF-CEM leukemia is 105%; in the test with MOLT-4 leukemia it was 88.9%.
